Experimental data published in the supplement of paper PMC10849652.
Targets with a hit are over-represented here; the source holds about 7,900 in all. About 0.6% of all pairs of compound and target were hits.

Key:
Assay in all cases: log2 fold change, soluble protein after heating vs DMSO (PISA); higher = thermal stabilisation; K562 cells, 10 uM, 30 min; active = over 0.2 and 3.5 SD of the protein, either way, in both replicates (recomputed)
[1] = compound: CS(=O)(=O)c1ccc(-c2cnc(N)c(C(=O)Nc3ccccc3)n2)cc1
Procedure, shortened: (§1)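 K562 cells at 2×10^6 cells/mL were exposed to 10 μM compound for 30 min, then aliquots were heated for 3 min across 48°C-58°C, pooled, and extracted in PBS containing 0.5% NP-40 at 4°C. The supernatant after 21,000xg for 90 min was taken as soluble protein and measured by TMTpro 16plex LC-MS/MS with channel sums equalised. Thermal stability is reported relative to control samples, with values from duplicates. Fold changes are given on a log2 scale.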

crizotinib = compound: C[C@@H](Oc1cc(-c2cnn(C3CCNCC3)c2)cnc1N)c1c(Cl)ccc(F)c1Cl [crizotinib]
Procedure, shortened: as §1

[2] = compound: C[C@@H]1COCCN1C2=NC(=NC(=C2)C3(CC3)S(=O)(=O)C)C4=C5C=CNC5=CC=C4
Procedure, shortened: as §1

[3] = compound: C[C@H](C1=CC=C(C=C1)C(=O)NC2=C3C=CNC3=NC=C2)N
Procedure, shortened: as §1

duvelisib = compound: C[C@H](Nc1ncnc2nc[nH]c12)c1cc2cccc(Cl)c2c(=O)n1-c1ccccc1 [duvelisib]
Procedure, shortened: as §1

gandotinib = compound: Cc1cc(Nc2cc(CN3CCOCC3)c3nc(C)c(Cc4ccc(Cl)cc4F)n3n2)n[nH]1 [gandotinib]
Procedure, shortened: as §1

tozasertib = compound: Cc1cc(Nc2cc(N3CCN(C)CC3)nc(Sc3ccc(NC(=O)C4CC4)cc3)n2)n[nH]1 [tozasertib]
Procedure, shortened: as §1

[4] = compound: Cc1cc(SCc2sc(-c3ccc(C(F)(F)F)cc3)nc2C)ccc1OCC(=O)O
Procedure, shortened: as §1

doramapimod = compound: Cc1ccc(-n2nc(C(C)(C)C)cc2NC(=O)Nc2ccc(OCCN3CCOCC3)c3ccccc23)cc1 [doramapimod]
Procedure, shortened: as §1

ispinesib = compound: Cc1ccc(C(=O)N(CCCN)[C@@H](c2nc3cc(Cl)ccc3c(=O)n2Cc2ccccc2)C(C)C)cc1 [ispinesib]
Procedure, shortened: as §1

bafetinib = compound: Cc1ccc(NC(=O)c2ccc(CN3CC[C@H](N(C)C)C3)c(C(F)(F)F)c2)cc1Nc1nccc(-c2cncnc2)n1 [bafetinib]
Procedure, shortened: as §1

[5] = compound: Cc1cccc(CC(=O)N2CCc3c2ccc(-c2cn(C)c4ncnc(N)c24)c3F)n1
Procedure, shortened: as §1

nilotinib = compound: Cc1cn(-c2cc(NC(=O)c3ccc(C)c(Nc4nccc(-c5cccnc5)n4)c3)cc(C(F)(F)F)c2)cn1 [nilotinib]
Procedure, shortened: as §1

[6] = compound: Cc1nc(Nc2n[nH]c3c2CN(C(=O)N[C@H](CN(C)C)c2ccccc2)C3(C)C)c2sccc2n1
Procedure, shortened: as §1

dasatinib = compound: Cc1nc(Nc2ncc(C(=O)Nc3c(C)cccc3Cl)s2)cc(N2CCN(CCO)CC2)n1 [dasatinib]
Procedure, shortened: as §1

[7] = compound: Cc1ncc(-c2ccnc(Nc3ccc(S(C)(=O)=O)cc3)n2)n1C(C)C
Procedure, shortened: as §1

[8] = compound: Cn1cc(-c2ccc3c(c2)CCN3C(=O)Cc2cccc(C(F)(F)F)c2)c2c(N)ncnc21
Procedure, shortened: as §1

[9] = compound: Cn1cc(-c2ccc3nnc(C(F)(F)c4ccc5ncccc5c4)n3n2)cn1
Procedure, shortened: as §1

tipifarnib = compound: Cn1cncc1[C@@](N)(c1ccc(Cl)cc1)c1ccc2c(c1)c(-c1cccc(Cl)c1)cc(=O)n2C [tipifarnib]
Procedure, shortened: as §1

mubritinib = compound: FC(F)(F)c1ccc(/C=C/c2nc(COc3ccc(CCCCn4ccnn4)cc3)co2)cc1 [mubritinib]
Procedure, shortened: as §1

Measured: log2 fold change

AKR1C3 (UniProt P42330)
Sequence of UniProt P42330 (P42330 whole entry, looked up): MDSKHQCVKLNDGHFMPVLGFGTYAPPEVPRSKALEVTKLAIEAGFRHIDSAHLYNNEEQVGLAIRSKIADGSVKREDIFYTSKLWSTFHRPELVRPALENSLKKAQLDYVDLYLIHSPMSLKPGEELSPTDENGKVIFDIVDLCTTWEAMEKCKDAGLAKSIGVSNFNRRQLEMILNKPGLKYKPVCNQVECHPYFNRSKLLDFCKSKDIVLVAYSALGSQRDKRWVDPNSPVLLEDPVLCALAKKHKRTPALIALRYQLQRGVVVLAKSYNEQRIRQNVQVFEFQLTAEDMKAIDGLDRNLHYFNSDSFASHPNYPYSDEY
inactive: [1] -0.101 | crizotinib 0.028 | [2] -0.009 | [3] -0.035 | duvelisib 0.23 | gandotinib 0.005 | tozasertib -0.059 | [4] 0.078 | doramapimod -0.012 | ispinesib 0.371 | bafetinib 0.018 | [5] -0.03 | nilotinib 0.025 | [6] 0.004 | dasatinib -0.038 | [7] 0.078 | [8] 0.068 | mubritinib -0.147
active: [9] 0.557 | tipifarnib 0.862

ATOX1 (UniProt O00244)
Sequence of UniProt O00244 (O00244 whole entry, looked up): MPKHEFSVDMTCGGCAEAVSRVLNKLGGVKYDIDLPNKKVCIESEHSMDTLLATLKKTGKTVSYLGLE
inactive: [1] -0.051 | crizotinib -0.057 | [2] 0.235 | [3] -0.269 | duvelisib 0.144 | gandotinib 0.068 | tozasertib 0.038 | [4] -0.071 | doramapimod 0.051 | ispinesib 0.212 | bafetinib -0.02 | [5] 0.043 | nilotinib 0.047 | [6] 0.036 | dasatinib 0.161 | [7] -0.009 | [8] 0.174 | [9] -0.084 | mubritinib 0.004
active: tipifarnib -0.404

BCL9L (UniProt Q86UU0)
Sequence of UniProt Q86UU0 (Q86UU0 whole entry, looked up): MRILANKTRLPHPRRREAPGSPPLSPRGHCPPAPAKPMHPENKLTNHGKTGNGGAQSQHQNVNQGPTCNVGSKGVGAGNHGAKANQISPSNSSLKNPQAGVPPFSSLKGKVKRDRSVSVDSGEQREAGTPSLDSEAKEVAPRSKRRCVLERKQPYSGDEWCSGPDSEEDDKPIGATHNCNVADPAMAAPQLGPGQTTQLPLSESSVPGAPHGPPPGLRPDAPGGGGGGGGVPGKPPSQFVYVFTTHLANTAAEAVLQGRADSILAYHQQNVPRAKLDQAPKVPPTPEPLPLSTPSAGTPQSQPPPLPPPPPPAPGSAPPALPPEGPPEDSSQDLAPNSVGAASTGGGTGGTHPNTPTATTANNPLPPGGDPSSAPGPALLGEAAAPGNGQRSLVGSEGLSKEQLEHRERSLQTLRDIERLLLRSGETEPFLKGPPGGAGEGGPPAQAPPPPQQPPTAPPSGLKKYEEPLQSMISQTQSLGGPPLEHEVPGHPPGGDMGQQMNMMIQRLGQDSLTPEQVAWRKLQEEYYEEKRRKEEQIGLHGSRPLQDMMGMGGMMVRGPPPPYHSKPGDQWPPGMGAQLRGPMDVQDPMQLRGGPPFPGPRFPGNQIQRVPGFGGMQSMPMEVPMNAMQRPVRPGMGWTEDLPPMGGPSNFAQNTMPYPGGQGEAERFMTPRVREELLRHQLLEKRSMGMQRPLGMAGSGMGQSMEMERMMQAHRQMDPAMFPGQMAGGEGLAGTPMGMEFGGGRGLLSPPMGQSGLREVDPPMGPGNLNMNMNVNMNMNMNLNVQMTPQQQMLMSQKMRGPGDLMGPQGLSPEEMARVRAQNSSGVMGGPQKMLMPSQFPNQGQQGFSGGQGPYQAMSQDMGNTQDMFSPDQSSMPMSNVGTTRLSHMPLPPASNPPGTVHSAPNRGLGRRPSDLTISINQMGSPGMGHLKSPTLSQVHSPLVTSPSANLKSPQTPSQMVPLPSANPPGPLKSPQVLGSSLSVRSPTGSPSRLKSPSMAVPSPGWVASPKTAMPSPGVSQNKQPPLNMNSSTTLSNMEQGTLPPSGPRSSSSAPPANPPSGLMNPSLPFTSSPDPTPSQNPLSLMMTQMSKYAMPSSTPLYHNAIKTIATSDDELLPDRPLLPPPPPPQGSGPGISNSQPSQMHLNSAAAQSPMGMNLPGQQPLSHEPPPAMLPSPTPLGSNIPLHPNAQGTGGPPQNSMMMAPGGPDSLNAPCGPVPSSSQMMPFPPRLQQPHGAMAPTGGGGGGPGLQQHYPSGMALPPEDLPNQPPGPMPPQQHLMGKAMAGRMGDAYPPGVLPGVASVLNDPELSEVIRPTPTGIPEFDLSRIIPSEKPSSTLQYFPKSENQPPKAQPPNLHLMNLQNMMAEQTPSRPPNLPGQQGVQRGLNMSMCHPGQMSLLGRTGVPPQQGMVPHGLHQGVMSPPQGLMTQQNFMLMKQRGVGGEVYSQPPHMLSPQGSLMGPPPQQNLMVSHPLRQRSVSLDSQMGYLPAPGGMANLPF
inactive: [1] 0.029 | crizotinib 0.085 | [2] 0.018 | [3] -0.002 | duvelisib -0.011 | gandotinib 0.097 | tozasertib -0.076 | [4] -0.112 | doramapimod 0.006 | ispinesib 0.025 | bafetinib 0.043 | [5] 0 | nilotinib -0.046 | [6] -0.064 | dasatinib 0.018 | [7] 0.053 | [8] -0.013 | [9] -0.031 | tipifarnib 0.014 | mubritinib 0.026

ATP11A (UniProt P98196)
inactive: [1] 0.017 | crizotinib 0.042 | [2] 0.032 | [3] -0.103 | duvelisib -0.025 | gandotinib 0.027 | tozasertib -0.017 | [4] -0.055 | doramapimod 0.018 | ispinesib 0.092 | bafetinib -0.028 | [5] -0.002 | nilotinib 0.113 | [6] -0.012 | dasatinib -0.01 | [7] 0.029 | [8] -0.006 | [9] 0.01 | tipifarnib 0.051 | mubritinib 0.056

ATP13A2 (UniProt Q9NQ11)
Sequence of UniProt Q9NQ11 (Q9NQ11 whole entry, looked up): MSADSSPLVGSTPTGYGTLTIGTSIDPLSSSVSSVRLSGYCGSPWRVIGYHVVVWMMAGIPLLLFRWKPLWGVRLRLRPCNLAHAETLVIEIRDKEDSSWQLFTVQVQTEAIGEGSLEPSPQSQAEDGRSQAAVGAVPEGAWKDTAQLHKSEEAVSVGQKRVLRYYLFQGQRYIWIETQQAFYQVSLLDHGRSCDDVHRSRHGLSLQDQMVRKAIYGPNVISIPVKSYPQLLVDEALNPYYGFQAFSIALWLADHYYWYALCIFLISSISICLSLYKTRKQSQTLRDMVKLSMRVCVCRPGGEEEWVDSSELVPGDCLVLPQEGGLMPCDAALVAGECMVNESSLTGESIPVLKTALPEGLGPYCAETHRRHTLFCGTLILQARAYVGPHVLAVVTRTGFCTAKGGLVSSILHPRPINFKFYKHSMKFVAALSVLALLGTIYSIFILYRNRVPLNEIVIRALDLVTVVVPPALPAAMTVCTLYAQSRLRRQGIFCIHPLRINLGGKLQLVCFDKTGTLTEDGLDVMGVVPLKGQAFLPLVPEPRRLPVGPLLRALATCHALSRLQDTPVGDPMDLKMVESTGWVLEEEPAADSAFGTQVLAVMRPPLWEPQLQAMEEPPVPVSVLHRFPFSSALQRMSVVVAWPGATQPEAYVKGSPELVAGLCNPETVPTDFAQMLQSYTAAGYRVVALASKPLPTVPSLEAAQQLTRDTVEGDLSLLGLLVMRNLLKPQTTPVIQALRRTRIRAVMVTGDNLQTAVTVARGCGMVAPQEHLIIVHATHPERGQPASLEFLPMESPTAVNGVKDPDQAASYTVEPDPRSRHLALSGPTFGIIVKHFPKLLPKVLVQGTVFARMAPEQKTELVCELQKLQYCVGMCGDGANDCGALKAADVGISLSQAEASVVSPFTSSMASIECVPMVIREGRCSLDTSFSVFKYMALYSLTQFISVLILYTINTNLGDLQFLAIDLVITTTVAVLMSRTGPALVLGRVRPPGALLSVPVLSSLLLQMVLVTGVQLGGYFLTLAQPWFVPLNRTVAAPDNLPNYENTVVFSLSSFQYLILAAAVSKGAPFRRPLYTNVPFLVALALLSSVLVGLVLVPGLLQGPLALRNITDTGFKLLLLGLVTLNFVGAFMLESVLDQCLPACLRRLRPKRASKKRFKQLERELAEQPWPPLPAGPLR
active: ispinesib -0.363
inactive: [1] -0.012 | crizotinib -0.214 | [2] 0.031 | [3] 0.008 | duvelisib 0.105 | gandotinib 0.01 | tozasertib -0.006 | [4] 0.018 | doramapimod 0.025 | bafetinib -0.002 | [5] 0.001 | nilotinib 0.01 | [6] 0.014 | dasatinib -0.007 | [7] 0.018 | [8] 0.045 | [9] 0.069 | tipifarnib 0.06 | mubritinib 0.108

BCCIP (UniProt Q9P287)
inactive: [1] -0.015 | crizotinib -0.02 | [2] -0.044 | [3] 0.074 | duvelisib -0.03 | gandotinib -0.093 | tozasertib -0.005 | [4] 0.037 | doramapimod 0.01 | ispinesib 0.001 | bafetinib 0.048 | [5] 0 | nilotinib -0.019 | [6] -0.022 | dasatinib -0.161 | [7] 0.03 | [8] -0.009 | [9] -0.006 | tipifarnib 0.006 | mubritinib 0.001

ADD1 isoform 3 (UniProt P35611)
Sequence of UniProt P35611 (P35611 whole entry, looked up): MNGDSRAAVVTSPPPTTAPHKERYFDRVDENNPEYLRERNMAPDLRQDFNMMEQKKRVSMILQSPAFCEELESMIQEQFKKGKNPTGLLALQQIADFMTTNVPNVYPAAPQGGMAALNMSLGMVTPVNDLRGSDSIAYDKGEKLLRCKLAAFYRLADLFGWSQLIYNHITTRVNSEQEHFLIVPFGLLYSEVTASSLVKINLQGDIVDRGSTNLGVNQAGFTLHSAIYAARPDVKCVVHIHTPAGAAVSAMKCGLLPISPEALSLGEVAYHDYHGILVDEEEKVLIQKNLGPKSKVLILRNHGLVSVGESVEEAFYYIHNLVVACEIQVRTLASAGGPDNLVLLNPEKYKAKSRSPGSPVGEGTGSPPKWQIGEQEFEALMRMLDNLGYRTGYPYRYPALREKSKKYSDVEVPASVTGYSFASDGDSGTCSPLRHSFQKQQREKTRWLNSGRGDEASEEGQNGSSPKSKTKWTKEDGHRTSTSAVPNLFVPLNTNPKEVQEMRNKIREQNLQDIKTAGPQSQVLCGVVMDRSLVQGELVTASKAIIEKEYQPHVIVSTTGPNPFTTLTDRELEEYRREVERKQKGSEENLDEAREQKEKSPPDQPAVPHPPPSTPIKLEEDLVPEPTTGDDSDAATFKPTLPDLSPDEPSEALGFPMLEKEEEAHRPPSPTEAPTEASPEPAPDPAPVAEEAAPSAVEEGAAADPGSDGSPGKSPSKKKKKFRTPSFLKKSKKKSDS
inactive: [1] 0.018 | crizotinib 0.005 | [2] -0.011 | [3] -0.109 | duvelisib 0.011 | gandotinib -0.054 | tozasertib -0.008 | [4] -0.015 | doramapimod 0.001 | ispinesib 0.045 | bafetinib -0.018 | [5] 0.068 | nilotinib 0.014 | [6] -0.02 | dasatinib 0.041 | [7] -0.093 | [8] 0.009 | [9] 0.014 | tipifarnib 0.015 | mubritinib 0.033

BRD8 (UniProt Q9H0E9)
Sequence of UniProt Q9H0E9 (Q9H0E9 whole entry, looked up): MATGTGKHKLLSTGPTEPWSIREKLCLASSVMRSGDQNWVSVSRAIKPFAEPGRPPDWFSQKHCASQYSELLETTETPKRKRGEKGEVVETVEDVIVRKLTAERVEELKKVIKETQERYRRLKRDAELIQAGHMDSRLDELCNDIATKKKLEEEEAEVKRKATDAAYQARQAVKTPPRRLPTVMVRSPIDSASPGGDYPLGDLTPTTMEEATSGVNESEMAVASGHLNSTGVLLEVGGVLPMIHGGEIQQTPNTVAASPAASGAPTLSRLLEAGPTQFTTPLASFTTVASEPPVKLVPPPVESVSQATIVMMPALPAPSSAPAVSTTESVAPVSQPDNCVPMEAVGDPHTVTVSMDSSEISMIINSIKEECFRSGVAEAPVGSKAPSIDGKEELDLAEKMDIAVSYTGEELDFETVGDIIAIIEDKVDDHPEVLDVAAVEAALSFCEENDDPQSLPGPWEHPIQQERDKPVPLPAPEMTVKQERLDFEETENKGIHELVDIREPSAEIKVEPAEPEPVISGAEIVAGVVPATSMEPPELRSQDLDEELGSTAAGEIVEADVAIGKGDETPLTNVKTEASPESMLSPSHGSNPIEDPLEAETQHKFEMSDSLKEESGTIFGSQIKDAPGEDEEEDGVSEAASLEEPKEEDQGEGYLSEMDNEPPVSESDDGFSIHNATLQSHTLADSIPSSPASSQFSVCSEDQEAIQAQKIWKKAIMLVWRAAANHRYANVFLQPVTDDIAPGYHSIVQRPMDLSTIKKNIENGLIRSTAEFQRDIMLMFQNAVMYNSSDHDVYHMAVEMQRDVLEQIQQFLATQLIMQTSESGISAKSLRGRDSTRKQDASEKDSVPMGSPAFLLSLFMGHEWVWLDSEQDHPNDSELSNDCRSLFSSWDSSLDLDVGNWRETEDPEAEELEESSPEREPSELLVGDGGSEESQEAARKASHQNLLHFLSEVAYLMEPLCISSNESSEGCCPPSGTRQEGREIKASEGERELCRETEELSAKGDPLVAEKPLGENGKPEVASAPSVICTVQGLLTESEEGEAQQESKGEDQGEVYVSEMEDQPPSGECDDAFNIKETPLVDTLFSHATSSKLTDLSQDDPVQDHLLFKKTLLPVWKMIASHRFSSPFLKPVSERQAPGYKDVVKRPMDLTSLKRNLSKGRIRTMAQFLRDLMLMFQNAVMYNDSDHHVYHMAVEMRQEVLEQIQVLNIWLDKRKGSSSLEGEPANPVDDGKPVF
inactive: [1] 0 | crizotinib -0.021 | [2] 0.018 | [3] 0.06 | duvelisib -0.009 | gandotinib -0.013 | tozasertib 0.046 | [4] -0.054 | doramapimod 0.023 | ispinesib -0.022 | bafetinib -0.032 | [5] -0.072 | nilotinib -0.01 | [6] -0.055 | dasatinib 0.057 | [7] -0.019 | [8] 0.018 | [9] -0.028 | tipifarnib 0.054 | mubritinib 0.011

B4GALNT1 (UniProt Q00973)
inactive: [1] 0.198 | crizotinib 0.014 | [2] -0.003 | [3] -0.019 | duvelisib 0.06 | gandotinib -0.077 | tozasertib -0.003 | [4] 0.12 | doramapimod 0.065 | ispinesib -0.077 | bafetinib 0.141 | [5] -0.042 | nilotinib 0.083 | [6] 0.012 | dasatinib 0.076 | [7] -0.125 | [8] -0.128 | [9] 0.036 | tipifarnib 0.025 | mubritinib 0.015

ATP1A1 (UniProt P05023)
inactive: [1] 0.032 | crizotinib 0.165 | [2] 0.028 | [3] -0.117 | duvelisib 0.029 | gandotinib -0.049 | tozasertib -0.061 | [4] -0.035 | doramapimod -0.047 | ispinesib 0.106 | bafetinib 0.018 | [5] 0.102 | nilotinib 0.062 | [6] 0.008 | dasatinib 0.07 | [7] 0.005 | [8] 0.04 | [9] 0.001 | tipifarnib -0.011 | mubritinib 0.023

AGPAT5 (UniProt Q9NUQ2)
inactive: [1] 0.035 | crizotinib -0.117 | [2] 0.151 | [3] -0.014 | duvelisib 0.065 | gandotinib -0.09 | tozasertib 0.002 | [4] -0.029 | doramapimod 0.001 | ispinesib -0.145 | bafetinib -0.133 | [5] 0.021 | nilotinib 0.008 | [6] 0.04 | dasatinib -0.058 | [7] -0.035 | [8] 0.09 | [9] 0.045 | tipifarnib 0.02 | mubritinib 0.014

ANP32E (UniProt Q9BTT0)
inactive: [1] -0.021 | crizotinib 0.055 | [2] 0.12 | [3] -0.16 | duvelisib 0.036 | gandotinib -0.082 | tozasertib 0.096 | [4] 0.026 | doramapimod -0.014 | ispinesib 0.002 | bafetinib 0.04 | [5] 0.146 | nilotinib -0.061 | [6] -0.123 | dasatinib 0.053 | [7] -0.104 | [8] 0.013 | [9] 0.027 | tipifarnib 0.001 | mubritinib -0.047
